The record followed here is ChEMBL document CHEMBL5606460, “ASAP - DENV-2 NS2B-NS3 protease fluorescence single point” (2024).

The target of the assay is Genome polyprotein (dengue virus type 2) (UniProt P29990).
Setting [1] is: Thailand/16681/1984, Concentration 25.0 uM, Number of replicates 1.0.

Molecules are shown by their SMILES. Screen size: about 2,000 compounds; about 110 (5.5%) showed an effect of 50% or more. This is one part of a sample in which strong results are shown more often than they occur.

On to `CC(C)(CO)NC(=O)c1cc(Cl)cc(NS(=O)(=O)c2ccccc2)c1`, for which the inhibition is -5.72% (Thailand/16681/1984, Concentration 49.5 uM, Number of replicates 2.0, Standard deviation 0.43077113751226487 %); -4.57% (Thailand/16681/1984, Concentration 99.01 uM, Number of replicates 2.0, Standard deviation 0.028975789763845603 %); -2.99% (Thailand/16681/1984, Concentration 198.0 uM, Number of replicates 2.0, Standard deviation 1.4999717780869397 %).
As for `O=Cc1ccc(N2CCC(C(=O)NCc3cc(C(F)(F)F)ccc3C(F)(F)F)CC2)cc1`, the inhibition under setting [1] came out at 1.04%.
For `Cn1cnc2[nH]c(C(=O)N3CC[C@H](c4c[nH]c5ccccc45)C3)cc21`, the inhibition by setting is: (Thailand/16681/1984, Concentration 49.5 uM, Number of replicates 2.0, Standard deviation 2.003876801484884 %) -2.49%; (Thailand/16681/1984, Concentration 99.01 uM, Number of replicates 2.0, Standard deviation 1.2772748269322285 %) -1.94%; (Thailand/16681/1984, Concentration 198.0 uM, Number of replicates 2.0, Standard deviation 1.685869304282425 %) -0.105%.
With `O=Cc1ccc(N2CCC(C(=O)Nc3ccc(O)cc3[N+](=O)[O-])CC2)cc1`, under setting [1], the inhibition was found to be 24.5%.
Take `O=Cc1ccc(N2CCC(C(=O)Nc3ccc([N+](=O)[O-])cc3Cl)CC2)cc1`: the inhibition under setting [1] came out at 23.5%.
As for `O=Cc1ccc(N2CCC(C(=O)Nc3cc(Cl)c(F)c(Cl)c3)CC2)cc1`, the inhibition under setting [1] is 13.1%.
Consider `O=Cc1ccc(N2CCC(C(=O)Nc3ccc(Cl)c(Cl)c3)CC2)cc1`, for which the inhibition under setting [1] came to 11.8%.
As for `O=Cc1ccc(N2CCC(C(=O)Nc3c(Cl)cc(Cl)cc3Br)CC2)cc1`, the inhibition under setting [1] was found to be 13.4%.
Still for that read-out and setting: then `O=Cc1ccc(N2CCC(C(=O)Nc3cc(Cl)ccc3Br)CC2)cc1`, with 13.8%; and `O=Cc1ccc(N2CCC(C(=O)Nc3cc(Cl)cc([N+](=O)[O-])c3O)CC2)cc1`, with 90.5%.
Take `O=Cc1ccc(N2CCC(C(=O)Nc3cc(Cl)cc(Cl)c3O)CC2)cc1`: under setting [1], the inhibition came out at 98.2%.
On the same count and under the same terms, as for `O=Cc1ccc(N2CCC(C(=O)Nc3cc(Cl)c(O)c(Cl)c3)CC2)cc1`, the figure is 100%.
Turning to `c1cnc2c(C3CCN(Cc4cnn5ccccc45)CC3)c[nH]c2c1`, the inhibition is, setting by setting: (Thailand/16681/1984, Concentration 49.5 uM, Number of replicates 2.0, Standard deviation 1.316281988110152 %) -4.72%; (Thailand/16681/1984, Concentration 99.01 uM, Number of replicates 2.0, Standard deviation 2.2605015442223797 %) -3.44%; (Thailand/16681/1984, Concentration 198.0 uM, Number of replicates 2.0, Standard deviation 0.9691516929362414 %) -2.08%.
Regarding `O=Cc1ccc(N2CCC(C(=O)N3CCN(C(=O)Cc4ccccc4)CC3)CC2)cc1`, under setting [1], the inhibition was 12.3%.
`CN(C)C1(CNC(=O)C2CCN(c3ccc(C=O)cc3)CC2)CCOCC1`: the inhibition under setting [1] was 12.1%.
Take `NCc1ncc(C(=O)Nc2ccccc2N2CCC(CO)CC2)c(C(F)(F)F)n1`: the inhibition by setting is: (Thailand/16681/1984, Concentration 49.5 uM, Number of replicates 2.0, Standard deviation 1.1543273279104322 %) 2.58%; (Thailand/16681/1984, Concentration 99.01 uM, Number of replicates 2.0, Standard deviation 0.2964400275887672 %) 4.99%; (Thailand/16681/1984, Concentration 198.0 uM, Number of replicates 2.0, Standard deviation 0.14686490832106133 %) 6.91%.
Take `NCc1cccc(NC(=O)[C@H]2CN(C(=O)OCc3ccccc3)CC23CCOCC3)c1`: the inhibition (Thailand/16681/1984, Concentration 49.5 uM, Number of replicates 2.0, Standard deviation 3.4820905640560142 %) was -2.83%; the inhibition (Thailand/16681/1984, Concentration 99.01 uM, Number of replicates 2.0, Standard deviation 3.010767204046265 %) is -1.08%; the inhibition (Thailand/16681/1984, Concentration 198.0 uM, Number of replicates 2.0, Standard deviation 2.6769829613344203 %) is -0.776%.
`O=Cc1ccc(N2CCC(C(=O)Nc3ccc(OC(F)(F)F)cc3Cl)CC2)cc1`: the inhibition under setting [1] stood at 13.6%.
In the case of `COc1cc(COc2cncnc2)nc(N2CCNCC2)n1`, the inhibition runs as follows: (Thailand/16681/1984, Concentration 49.5 uM, Number of replicates 2.0, Standard deviation 3.306986633712837 %) -2.35%; (Thailand/16681/1984, Concentration 99.01 uM, Number of replicates 2.0, Standard deviation 2.7720530174645646 %) -0.505%; (Thailand/16681/1984, Concentration 198.0 uM, Number of replicates 2.0, Standard deviation 2.4477408574870583 %) 0.524%.
Take `O=C(NCc1c[nH]nn1)c1cc(Cl)ccc1NS(=O)(=O)c1ccc(Oc2ccccc2Cl)cc1`: the inhibition (Thailand/16681/1984, Concentration 49.5 uM, Number of replicates 2.0, Standard deviation 0.023138282657692737 %) was determined as 75.2%; the inhibition (Thailand/16681/1984, Concentration 99.01 uM, Number of replicates 2.0, Standard deviation 0.008898717007196123 %) came out at 63.2%; the inhibition (Thailand/16681/1984, Concentration 198.0 uM, Number of replicates 2.0, Standard deviation 0.06140627240643217 %) was 36.5%.
Consider `Cc1ccc(CNC(=O)c2cc(Cl)ccc2NS(=O)(=O)c2ccc(Oc3ccccc3Cl)cc2)s1`, for which the inhibition came to 83.2% (Thailand/16681/1984, Concentration 49.5 uM, Number of replicates 2.0, Standard deviation 0.032039697063193553 %); 78.6% (Thailand/16681/1984, Concentration 99.01 uM, Number of replicates 2.0, Standard deviation 0.20602188771616411 %); 69.5% (Thailand/16681/1984, Concentration 198.0 uM, Number of replicates 2.0, Standard deviation 0.539307027447943 %).
On to `O=C(NCc1cocn1)c1cc(Cl)ccc1NS(=O)(=O)c1ccc(Oc2ccccc2Cl)cc1`, for which the inhibition reads like this: (Thailand/16681/1984, Concentration 49.5 uM, Number of replicates 2.0, Standard deviation 0.2927162692291327 %) 78.5%; (Thailand/16681/1984, Concentration 99.01 uM, Number of replicates 2.0, Standard deviation 0.11144031356026086 %) 70.2%; (Thailand/16681/1984, Concentration 198.0 uM, Number of replicates 2.0, Standard deviation 0.4940824474713894 %) 60.8%.
Consider `COc1cccc(Cn2cc(C3CCNCC3)c(C)n2)n1`, for which the inhibition by setting is: (Thailand/16681/1984, Concentration 49.5 uM, Number of replicates 2.0, Standard deviation 0.5897033629115713 %) -3.33%; (Thailand/16681/1984, Concentration 99.01 uM, Number of replicates 2.0, Standard deviation 0.7206939136220955 %) -3.64%; (Thailand/16681/1984, Concentration 198.0 uM, Number of replicates 2.0, Standard deviation 2.0772079346215944 %) -3.79%.
For `CCCCCC(=O)N[C@H](C(=O)N1CCC[C@@H](N)C1)c1ccc(OCc2ccccc2)cc1`, the inhibition is -0.123% (Thailand/16681/1984, Concentration 49.5 uM, Number of replicates 2.0, Standard deviation 1.275572557867722 %); 0.674% (Thailand/16681/1984, Concentration 99.01 uM, Number of replicates 2.0, Standard deviation 1.3300520589416613 %); 2.04% (Thailand/16681/1984, Concentration 198.0 uM, Number of replicates 2.0, Standard deviation 1.6287502093065211 %).
In the case of `O=Cc1ccc(N2CCC(C(=O)NCCc3cccc4ccccc34)CC2)cc1`, under setting [1], the inhibition worked out at 11.1%.
In the case of `Cc1cc(CO)c2cccc(Cc3ccccc3C(=O)NCc3c(C)noc3C)c2n1`, the inhibition (Thailand/16681/1984, Concentration 49.95 uM, Number of replicates 2.0, Standard deviation 0.3226747127660098 %) was -0.757% and the inhibition (Thailand/16681/1984, Concentration 99.9 uM, Number of replicates 2.0, Standard deviation 0.21847019123152348 %) came out at 0.39%.
Consider `COc1ccc(F)c(-c2nn(C)cc2NC(=O)c2ccccc2C(F)(F)F)c1`, for which the inhibition (Thailand/16681/1984, Concentration 49.5 uM, Number of replicates 2.0, Standard deviation 3.583319549695768 %) was -2.64%; the inhibition (Thailand/16681/1984, Concentration 99.01 uM, Number of replicates 2.0, Standard deviation 4.648656873158677 %) was -2.47%; the inhibition (Thailand/16681/1984, Concentration 198.0 uM, Number of replicates 2.0, Standard deviation 3.7890463989356435 %) is -2.09%.
`COc1ccc(F)cc1-c1ccccc1C(=O)Nc1cnn(C)c1`: the inhibition by setting is: (Thailand/16681/1984, Concentration 49.5 uM, Number of replicates 2.0, Standard deviation 2.2581672831644526 %) -4.25%; (Thailand/16681/1984, Concentration 99.01 uM, Number of replicates 2.0, Standard deviation 1.9365380229757554 %) -2.49%; (Thailand/16681/1984, Concentration 198.0 uM, Number of replicates 2.0, Standard deviation 2.756548372009165 %) -2.95%.
For the compound `Cn1cc(NC(=O)c2ccccc2C(F)(F)F)c(-c2ccc(CO)cc2)n1`, the inhibition is -4.04% (Thailand/16681/1984, Concentration 49.5 uM, Number of replicates 2.0, Standard deviation 2.3161186941047496 %); -2.8% (Thailand/16681/1984, Concentration 99.01 uM, Number of replicates 2.0, Standard deviation 3.5021876776391307 %); -3.05% (Thailand/16681/1984, Concentration 198.0 uM, Number of replicates 2.0, Standard deviation 4.667974048773386 %).
Regarding `N#Cc1cccc(NC(=O)[C@@H](NC(=O)c2ccc(Oc3ccc(C(F)(F)F)cc3)cc2)c2ccc(OCc3ccccc3)cc2)c1`, the inhibition was -5.09% (Thailand/16681/1984, Concentration 49.5 uM, Number of replicates 2.0, Standard deviation 0.9263674997821656 %); -4.04% (Thailand/16681/1984, Concentration 99.01 uM, Number of replicates 2.0, Standard deviation 0.4269393146330484 %); -5.31% (Thailand/16681/1984, Concentration 198.0 uM, Number of replicates 2.0, Standard deviation 0.9636779131327375 %).

What is called inhibition is the relative decrease from the control value, in per cent.
